Where “and” joins values, the source holds several entries; their conditions need not be identical. Equal values may be shown once. Where a structure was tested more than once in an assay, its records may differ in their call. Calls of active or inactive are those of the source. How the source made its calls: active means hit-call score of the fitted dose curve at least 0.9, where 1 is the maximum; inactive means score below 0.9.
Experiments:
[1] = read-out: Interleukin-8 (IL8), CXCL8 (gene 3576); assay: BSK_CASM3C_IL8: BioMAP Diversity Plus: CASM3C Assay for Interleukin-8 (IL8) Biomarker Activity (AID 2283042); conditions: primary human coronary artery smooth muscle cells; actives raise or lower the signal;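 further: IL-8 protein level quantified by ELISA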
[2] = read-out: Human Leukocyte Antigen - DR isotype (HLADR), HLA-DRA (gene 3122); assay: BSK_CASM3C_HLADR: BioMAP Diversity Plus: CASM3C Assay for Human Leukocyte Antigen - DR isotype (HLADR) Biomarker Activity (AID 2283043); conditions: primary human coronary artery smooth muscle cells; actives raise or lower the signal;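 further: cell-surface HLA-DR protein level quantified by ELISA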
[3] = read-out: Macrophage colony-stimulating factor (MCSF), CSF1 (gene 1435); assay: BSK_CASM3C_MCSF: BioMAP Diversity Plus: CASM3C Assay for Macrophage colony-stimulating factor (MCSF) Biomarker Activity (AID 2283044); conditions: primary human coronary artery smooth muscle cells; actives raise or lower the signal;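 further: M-CSF protein amount quantified by ELISA after 24 h exposure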
[4] = read-out: Low-density lipoprotein receptor (LDLR), LDLR (gene 3949); assay: BSK_CASM3C_LDLR: BioMAP Diversity Plus: CASM3C Assay for Low-density lipoprotein receptor (LDLR) Biomarker Activity (AID 2283045); conditions: primary human coronary artery smooth muscle cells; actives raise or lower the signal;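 further: LDLR protein level on the cell surface quantified by ELISA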
[5] = read-out: Monocyte Chemoattractant Protein-1 (MCP1), CCL2 (gene 6347); assay: BSK_CASM3C_MCP1: BioMAP Diversity Plus: CASM3C Assay for Monocyte Chemoattractant Protein-1 (MCP1) Biomarker Activity (AID 2283046); conditions: primary human coronary artery smooth muscle cells; actives raise or lower the signal;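 further: MCP-1 level quantified by ELISA 24 h after dosing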
[6] = BSK_CASM3C_Proliferation: Cell Proliferation Assessment in the BioMAP Diversity Plus: CASM3C Assay (AID 2283047); conditions: primary human coronary artery smooth muscle cells;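 further: sulforhodamine B total protein stain as relative cell number at 560 nm; sub-confluent cells exposed 48 h before staining; fitted both ways against DMSO so gain or loss of cell number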
[7] = read-out: Monokine induced gamma interferon (MIG), CXCL9 (gene 4283); assay: BSK_CASM3C_MIG: BioMAP Diversity Plus: CASM3C Assay for Monokine induced gamma interferon (MIG) Biomarker Activity (AID 2283048); conditions: primary human coronary artery smooth muscle cells; actives raise or lower the signal;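 further: MIG protein level measured by ELISA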
[8] = read-out: serum amyloid A (SAA), SAA1 (gene 6288); assay: BSK_CASM3C_SAA: BioMAP Diversity Plus: CASM3C Assay for serum amyloid A (SAA) Biomarker Activity (AID 2283049); conditions: primary human coronary artery smooth muscle cells; actives raise or lower the signal;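 further: SAA protein level quantified by ELISA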
[9] = BSK_CASM3C_SRB: Viability Assessment in the BioMAP Diversity Plus: CASM3C Assay (AID 2283050); conditions: primary human coronary artery smooth muscle cells;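 further: total protein by SRB staining as cytotoxicity measure in parallel cultures; cells exposed to compound for 24 h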
[10] = read-out: Thrombomodulin, THBD (gene 7056); assay: BSK_CASM3C_Thrombomodulin: BioMAP Diversity Plus: CASM3C Assay for Thrombomodulin Biomarker Activity (AID 2283051); conditions: primary human coronary artery smooth muscle cells; actives raise or lower the signal;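 further: thrombomodulin protein level measured by ELISA 24 h after dosing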
[11] = read-out: Tissue Factor, F3 (gene 2152); assay: BSK_CASM3C_TissueFactor: BioMAP Diversity Plus: CASM3C Assay for Tissue Factor Biomarker Activity (AID 2283052); conditions: primary human coronary artery smooth muscle cells; actives raise or lower the signal;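 further: cell surface tissue factor protein level read by ELISA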
[12] = read-out: Interferon-gamma inducible Protein 10 (IP10), CXCL10 (gene 3627); assay: BSK_hDFCGF_IP10: BioMAP Diversity Plus: hDFCGF Assay for Interferon-gamma inducible Protein 10 (IP10) Biomarker Activity (AID 2283053); conditions: primary human foreskin fibroblasts; actives raise or lower the signal
In short: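 Cells: human dermal foreskin fibroblasts. Exposure: 24 h post-dosing. Detection: IP-10 ELISA, with values expressed against DMSO controls and fitted in both directions.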

[13] = read-out: Urokinase-type plasminogen activator receptor (uPAR), PLAUR (gene 5329); assay: BSK_CASM3C_uPAR: BioMAP Diversity Plus: CASM3C Assay for Urokinase-type plasminogen activator receptor (uPAR) Biomarker Activity (AID 2283054); conditions: primary human coronary artery smooth muscle cells; actives raise or lower the signal;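 further: cell-surface uPAR protein level quantified by ELISA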
[14] = read-out: Vascular cell adhesion molecule 1 (VCAM1), VCAM1 (gene 7412); assay: BSK_CASM3C_VCAM1: BioMAP Diversity Plus: CASM3C Assay for Vascular cell adhesion molecule 1 (VCAM1) Biomarker Activity (AID 2283055); conditions: primary human coronary artery smooth muscle cells; actives raise or lower the signal;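 further: VCAM-1 protein level quantified by ELISA on the cells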
[15] = read-out: Collagen III, COL3A1 (gene 1281); assay: BSK_hDFCGF_CollagenIII: BioMAP Diversity Plus: hDFCGF Assay for Collagen III Biomarker Activity (AID 2283056); conditions: primary human foreskin fibroblasts; actives raise or lower the signal
In short: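 ELISA readout of Collagen III in human dermal (foreskin) fibroblasts, taken 24 h post-treatment. Gain or loss relative to DMSO vehicle fitted in both directions.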

[16] = read-out: Epidermal growth factor receptor (EGFR), EGFR (gene 1956); assay: BSK_hDFCGF_EGFR: BioMAP Diversity Plus: hDFCGF Assay for Epidermal growth factor receptor (EGFR) Biomarker Activity (AID 2283057); conditions: primary human foreskin fibroblasts; actives raise or lower the signal
In short: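 Dosing human primary skin fibroblasts, then measuring surface EGFR by ELISA at 24 h, gives the endpoint; gains and losses relative to DMSO were fitted in both directions.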

[17] = read-out: Interleukin-8 (IL8), CXCL8 (gene 3576); assay: BSK_hDFCGF_IL8: BioMAP Diversity Plus: hDFCGF Assay for Interleukin-8 (IL8) Biomarker Activity (AID 2283058); conditions: primary human foreskin fibroblasts; actives raise or lower the signal
In short: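 IL-8 levels read by ELISA at 24 hours after dosing human skin fibroblast cultures. Parallel SRB staining assessed overt cytotoxicity, and gain or loss of signal was fitted against DMSO control.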

[18] = BSK_hDFCGF_Proliferation: Cell Proliferation Assessment in the BioMAP Diversity Plus: hDFCGF Assay (AID 2283059); conditions: primary human foreskin fibroblasts;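 further: curves fitted for both rise and fall of signal versus DMSO baseline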
In short: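 Steps: dose primary human dermal fibroblasts (foreskin); […] fix in 10% TCA; stain with 0.1% SRB; read 560 nm; fit gain or loss of signal against DMSO.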

[19] = read-out: Macrophage colony-stimulating factor (MCSF), CSF1 (gene 1435); assay: BSK_hDFCGF_MCSF: BioMAP Diversity Plus: hDFCGF Assay for Macrophage colony-stimulating factor (MCSF) Biomarker Activity (AID 2283060); conditions: primary human foreskin fibroblasts; actives raise or lower the signal
In short: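 M-CSF levels read by ELISA at 24 h post-dosing in human skin fibroblasts. Parallel cultures stained with SRB assessed cytotoxicity at the same time point; response fitted in both directions against the DMSO baseline.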

[20] = BSK_hDFCGF_SRB: Viability Assessment in the BioMAP Diversity Plus: hDFCGF Assay (AID 2283061); conditions: primary human foreskin fibroblasts;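 further: cells exposed to compound for 24 h before the read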
In short: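 Viability was read as total protein: after 10% TCA fixation, wells were stained with 0.1% sulforhodamine B and read at 560 nm. Primary human foreskin fibroblasts were dosed for 24 h, with bidirectional fitting versus DMSO.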

Measured: AC50

CCCCC(CC)CN1C(=O)C2C3C=CC(C3)C2C1=O (centres undefined)
active: [12] 3.97 µM | [15] 30 µM | [18] 29.6 µM | [19] 20 µM
inactive: all other assays above

c1ccc2[nH]c(-c3cscn3)nc2c1
inactive: all assays above

C#C[C@]1(O)CC[C@H]2[C@@H]3CCC4=CC(=O)CC[C@@H]4[C@H]3CC[C@@]21CC
active: [8] 6.06 µM
inactive: all other assays above

S=C(S)NCCNC(=S)S.[Mn+2].[S-]C([S-])=NCCN=C([S-])[S-].[Zn+2]
active: [2] 10 µM | [3] 5.89 µM | [4] 10 µM and 5.32 µM | [6] 14.2 µM [middle of 4 runs] | [11] 4.17 µM [middle of 4 runs] | [12] 10.4 µM | [19] 1.41 µM
inactive: [1] | [2] | [3] | [4] | [5] | [6] | [7] | [8] | [9] | [10] | [11] | [12] | [13] | [14] | [15] | [16] | [17] | [19] | [20]

CCOC(=O)NCCOc1ccc(Oc2ccccc2)cc1
active: [6] 7.68 µM | [15] 12.6 µM | [18] 24.7 µM | [19] 23.1 µM
inactive: all other assays above

CC(C)(c1ccc(O)cc1)c1ccc(O)cc1
inactive: [1] | [2] | [3] | [4] | [5] | [6] | [7] | [8] | [9] | [10] | [11] | [12] | [13] | [14] | [15] | [16] | [17] | [19] | [20]
active: [10] 8.47 µM | [12] 14.4 µM | [15] 6.87 µM and 25.7 µM | [18] 26.2 µM [middle of 4 runs]

C#CCOC(=O)[C@@H](C)Oc1ccc(Oc2ncc(Cl)cc2F)cc1
active: [18] 14.9 µM
inactive: all other assays above

c1ccc(Nc2ccccc2)cc1
active: [16] 34.1 µM
inactive: all other assays above

CN(C)C(=O)Nc1ccc(Cl)c(Cl)c1
inactive: all assays above

CCOC(=O)COc1cc(-n2ncc(C(F)(F)F)c(C)c2=O)c(F)cc1Cl
inactive: all assays above

CCNc1nc(N)nc(Cl)n1
active: [8] 20 µM
inactive: all other assays above

CCC(C)OC(=O)N1CCCCC1CCO (centres undefined)
inactive: all assays above
